Measured values published in PubChem BioAssay (NCI).
The panel holds about 79,000 compounds, 15% with a hit somewhere; the sample as a whole holds those more often. Calls of active or inactive are those of the source. Rule as the data show it: active = growth inhibition above about 70%; inactive = the rest.

Experiments:
[1] = NCI Yeast Anticancer Drug Screen. Data for the rad50 strain (AID 155);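 also: 0% = growth of vehicle-only cultures of the same strain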; settings: S. cerevisiae rad50 strain growth inhibition; at 50.0 µM; stronger effect = higher value
In short: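 Readout: growth inhibition relative to vehicle-treated cultures. Compound exposure was carried out in a genetically defined yeast strain deficient in DNA damage repair.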

[2] = NCI Yeast Anticancer Drug Screen. Data for the mec2-1 strain (AID 157); settings: S. cerevisiae mec2-1 strain, at 50.0 µM, stronger effect = higher value
In short: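 Strain: mec2-1 (DNA repair/cell cycle alteration). Compound exposure, then growth measured; inhibition expressed relative to vehicle.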

[3] = NCI Yeast Anticancer Drug Screen. Data for the sgs1 mgt1 strain (AID 161);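 also: 0% = growth of cultures given vehicle only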; settings: S. cerevisiae sgs1 mgt1 strain, at 50.0 µM, stronger effect = higher value
In short: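 Mutant yeast exposed to compound; growth scored against vehicle-only wells.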

[4] = NCI Yeast Anticancer Drug Screen. Data for the cln2 rad14 strain (AID 165);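 also: 0% = growth equal to vehicle treated cultures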; settings: S. cerevisiae cln2 rad14 strain, at 50.0 µM, stronger effect = higher value
In short: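 Compounds are applied to the cln2 rad14 yeast strain, and growth is then compared with that of vehicle-treated cultures to give inhibition.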

[5] = NCI Yeast Anticancer Drug Screen. Data for the bub3 strain (AID 167); settings: S. cerevisiae bub3 mutant strain, at 50.0 µM, stronger effect = higher value
In short: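 Readout: yeast growth inhibition, expressed relative to vehicle-only wells. The test organism is a mutant strain from a panel with lesions in DNA repair or checkpoint genes.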

[6] = NCI Yeast Anticancer Drug Screen. Data for the mlh1 rad18 strain (AID 175); settings: S. cerevisiae mlh1 rad18 strain growth inhibition; at 50.0 µM; stronger effect = higher value
In short: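 Read-out is yeast growth inhibition, calculated against vehicle-only controls. The compound was applied to a strain engineered with DNA damage repair alterations.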

Measured: growth inhibition

CCCCOc1ccc2c(c1)CC[C@@H]1[C@@H]2CC[C@]2(C)C(=O)N(CCCC)C(=O)C[C@@H]12
inactive: [1] 5% | [2] -3.25% | [3] 16.4% | [4] -17.1% | [5] 16.5% | [6] 4.2%

COCC(=O)C(C(C)=O)C(c1ccc(N(C)C)cc1)C(C(C)=O)C(=O)COC (stereo unspecified)
inactive: [1] -12.2% | [2] -10.6% | [3] -12.7% | [4] -69.7% | [5] 2.8% | [6] -9.35%

CC(C)(C)N[P+](Cc1ccc(C[P+](NC(C)(C)C)(NC(C)(C)C)c2ccccc2)cc1)(NC(C)(C)C)c1ccccc1
inactive: [1] -3.05% | [2] -10.1% | [3] -0.9% | [4] -13.5% | [5] -2.1% | [6] 5.45%

NC(C(=O)O)c1ccc(F)cc1 (stereo unspecified)
inactive: [1] -9.1% | [2] -1.4% | [3] 28.7% | [4] -10% | [5] 2.4% | [6] 37.5%

C=CCN1C=CC=C/C1=C\C=C(/C#N)C(=O)OCC
inactive: [1] 10.8% | [2] 12.7% | [3] 7.8% | [4] -15.2% | [5] -8.65% | [6] 7.35%

CC1(C)OCC(C2OC(C)(C)OC2C(CO)Nc2ccc([N+](=O)[O-])cc2[N+](=O)[O-])O1 (stereo unspecified)
inactive: [1] 53% | [2] 21.4% | [3] 59.1% | [4] 41.4% | [5] 11.2% | [6] 49.1%

Cc1nc2nn(C)cc2c(=O)n1/N=C/c1ccccc1
inactive: [1] -18.8% | [2] -35.5% | [3] -50.1% | [4] -5.9% | [5] -4.15% | [6] -37.4%

CC1(C)OC12C=CC1C2C2CCC1C21OC1(C)C (stereo unspecified)
inactive: [1] 8% | [2] 8.7% | [3] -2.85% | [4] 20.1% | [5] -7.3% | [6] -14.6%

CC1C(=O)N2C(=O)C(C)C(C)C(=O)N2C(=O)C1C (stereo unspecified)
inactive: [1] 1.8% | [2] -6.25% | [3] 7.9% | [4] -12.8% | [5] 3.85% | [6] -12.5%

CC1CCOC(c2ccc(O)cc2)O1 (stereo unspecified)
inactive: [1] -4.05% | [2] -13.1% | [3] -4.65% | [4] -29.3% | [5] -14.4% | [6] -3.75%

COc1cc([N+](=O)[O-])cc(C=O)c1O
inactive: [1] 6.8% | [2] 28.4% | [3] 0.7% | [4] -67.5% | [5] -38.8% | [6] 11.7%

CCOC(=O)Cc1nc2ccc3c(c2[nH]c1=O)C(=O)c1ccccc1C3=O
inactive: [1] 34.7% | [2] 30.1% | [3] 17.1% | [4] 29.4% | [5] 33.2% | [6] 67.8%

O=[N+]([O-])c1ccc2nc(Cl)n[n+]([O-])c2c1
active: [1] 88.7% | [2] 93% | [3] 91.5% | [4] 89.3% | [5] 91.1% | [6] 91.8%

CN1CCN(C(=O)Nc2ccc(N=Nc3ccccc3)cc2)CC1
inactive: [1] -9.3% | [2] -17.2% | [3] 6.1% | [4] -29.5% | [5] 16.8% | [6] -6.25%

O=C(OC1CCCC1)c1ccccc1
inactive: [1] 5.3% | [2] 9.9% | [3] -26.1% | [4] -29.1% | [5] -10.2% | [6] -2.2%

CCSc1nnc2c(-c3ccccc3)n[nH]c2n1
inactive: [1] -0.75% | [2] -0.05% | [3] -21.8% | [4] -25.9% | [5] -27.6% | [6] -12.1%

O=c1c2ccccc2on1CN1CCN(Cn2oc3ccccc3c2=O)CC1
inactive: [1] 3.6% | [2] -11.1% | [3] -8% | [4] -12.9% | [5] -12.1% | [6] 5.05%

CCCCCCCCC(=O)c1c(OC)oc(C=O)cc1=O
inactive: [1] -0.5% | [2] -22.8% | [3] 31.8% | [4] 26.2% | [5] -19.6% | [6] 4%

O=[N+]([O-])c1cccnc1Sc1ccccc1C1=NCCCN1
inactive: [1] -5.55% | [2] -12.3% | [3] -3.45% | [4] 19.9% | [5] -4.2% | [6] -4.1%

NC1=NC(=S)CS1
inactive: [1] 0.95% | [2] -3.85% | [3] -12.3% | [4] -42.1% | [5] 16.7% | [6] 9.35%

Cc1ccc(NC(=O)c2ccco2)c(C)c1
inactive: [1] -2.3% | [2] -2.55% | [3] 5.05% | [4] 2.65% | [5] 8.4% | [6] -3.1%

CCCCCCCCCCCC(=O)NC(=S)Nc1ccc(N(C)C(C)=O)cc1
active: [1] 90.5% | [2] 92.8% | [3] 92.5% | [4] 87.6% | [5] 90% | [6] 91.9%

Cc1nccc2cccc(CNC(C)C)c12
inactive: [1] 3.7% | [2] 2.7% | [3] 4.1% | [4] 7% | [5] -11.2% | [6] -4.25%

CC1(c2ccc(-c3ccccc3)cc2)NC(=O)NC1=O (stereo unspecified)
inactive: [1] 3.55% | [2] 10.3% | [3] 14.9% | [4] -22.5% | [5] -4.85% | [6] -2.3%

Nc1nc(-c2ccco2)cc(-c2ccc(CO)o2)n1
inactive: [1] -21.8% | [2] 3.5% | [3] -10.2% | [4] 8.25% | [5] 16% | [6] 3.9%

NCCCN(CCCCN(CCCN)C(=O)OCc1ccccc1)C(=O)OCc1ccccc1
inactive: [1] 6.85% | [2] -13.1% | [3] -18.9% | [4] 8.55% | [5] 1.2% | [6] -55.9%

COc1ccc(NS(=O)(=O)c2ccc(NCc3c4ccccc4nc4cc(Cl)ccc34)cc2)nn1
inactive: [1] 20.2% | [2] 45% | [3] 9.65% | [4] -30.8% | [5] -8.3% | [6] 37.5%

COc1ccc([N+](=O)[O-])c2c(C)cc(=O)[nH]c12
inactive: [1] 32.1% | [2] 19.4% | [3] 21.9% | [4] -9.5% | [5] -23.6% | [6] 35.7%

C#[N+]CCOP(=O)(OCC1OC(n2cc(C)c(=O)[nH]c2=O)CC1N=[N+]=[N-])O[C@H]1CC[C@@]2(C)C(=CC[C@H]3[C@@H]4CC[C@H](C(C)/C=C/C(CC)C(C)C)[C@@]4(C)CC[C@@H]32)C1 (stereo partly specified)
inactive: [1] -32.3% | [2] -14.4% | [3] -23.1% | [4] -7.4% | [5] 7.5% | [6] -19.1%

CCOC(=O)c1cc2cc([N+](=O)[O-])ccc2[nH]1
inactive: [1] 10% | [2] 9.5% | [3] 0% | [4] 5.65% | [5] -7.2% | [6] 16.4%

O=C(O)c1scc2c1CCCC2
inactive: [1] -1.65% | [2] -21.7% | [3] -7.5% | [4] -67% | [5] -22.3% | [6] -39.6%

COC1N(c2ccccc2)CCN1c1ccccc1
inactive: [1] 3.05% | [2] 6.1% | [3] -23.2% | [4] 4.75% | [5] 5.55% | [6] 8.3%

Cc1ccc(S(=O)(=O)OC2CC(C(C)(C)C)CCC2c2ccccc2)cc1 (stereo unspecified)
inactive: [1] -29.1% | [2] -7% | [3] -48.9% | [4] -84.2% | [5] -5.15% | [6] 5.9%

O=C(CCCC(=O)N/N=C/c1ccc(Cl)cc1)N/N=C\c1ccc(Cl)cc1
inactive: [1] -27.4% | [2] -9.9% | [3] -9.9% | [4] -11.6% | [5] -1.65% | [6] -16.9%

CCCCCN(C(=O)CCC)c1ccccc1
inactive: [1] 45.8% | [2] 8.5% | [3] 24.5% | [4] 17.7% | [5] 3.2% | [6] 41.8%

CCN=NNc1ccc(C#N)cc1
inactive: [1] 6.4% | [2] 2.15% | [3] -0.25% | [4] 6.1% | [5] 16.9% | [6] 0.55%

NC(N)=N/N=C/C(=N\N=C(N)N)C(O)CO (stereo unspecified)
inactive: [1] 28.9% | [2] -4.45% | [3] 1.85% | [4] 2.4% | [5] 4.85% | [6] -9.1%

Cc1cc(=O)n(NC(N)=O)c(C)c1C(=O)O
inactive: [1] -0.8% | [2] 0.45% | [3] -13.8% | [4] -29.5% | [5] -1.3% | [6] -5.45%

COC(=O)C1OC1C(=O)OC (stereo unspecified)
inactive: [1] -17.4% | [2] -26.5% | [3] 1.15% | [4] -28.9% | [5] 12.3% | [6] 1.6%

NC(CO)C(=O)NCCS(=O)(=O)O (stereo unspecified)
inactive: [1] -10.7% | [2] 9.6% | [3] -3.7% | [4] 22.1% | [5] -7.05% | [6] -6.95%

O=C(O)c1cccc(-n2cnc3c(=O)[nH]cnc32)c1
inactive: [1] -0.25% | [2] -3.85% | [3] -5.85% | [4] -9.15% | [5] 8.6% | [6] -14.2%
